A selection: hits, their analogues and other compounds. The true share with any hit is near 0.98%.
Keap1 Nrf2 FP: Keap1-Nrf2 protein-protein interaction inhibitors, primary screen, biochemical, fluorescence polarization, single point; Kelch-like ECH-associated protein 1 (Homo sapiens), Q14145; AID 504523, 2011; inhibition, % at 9.4 µM; Keap1 Kelch-Nrf2 peptide fluorescence polarization, 1536-well; hit rate 0.15% among 340,000; in the data active = inhibition above about 12%;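 note: human Keap1 Kelch domain with fluorescein labeled Nrf2 9mer peptide probe; 0% = neutral control wells and 100% = peptide positive control; higher means more block of Keap1 binding to Nrf2 peptide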
Target sequence (Q14145 whole entry, looked up, the tested form may be a part): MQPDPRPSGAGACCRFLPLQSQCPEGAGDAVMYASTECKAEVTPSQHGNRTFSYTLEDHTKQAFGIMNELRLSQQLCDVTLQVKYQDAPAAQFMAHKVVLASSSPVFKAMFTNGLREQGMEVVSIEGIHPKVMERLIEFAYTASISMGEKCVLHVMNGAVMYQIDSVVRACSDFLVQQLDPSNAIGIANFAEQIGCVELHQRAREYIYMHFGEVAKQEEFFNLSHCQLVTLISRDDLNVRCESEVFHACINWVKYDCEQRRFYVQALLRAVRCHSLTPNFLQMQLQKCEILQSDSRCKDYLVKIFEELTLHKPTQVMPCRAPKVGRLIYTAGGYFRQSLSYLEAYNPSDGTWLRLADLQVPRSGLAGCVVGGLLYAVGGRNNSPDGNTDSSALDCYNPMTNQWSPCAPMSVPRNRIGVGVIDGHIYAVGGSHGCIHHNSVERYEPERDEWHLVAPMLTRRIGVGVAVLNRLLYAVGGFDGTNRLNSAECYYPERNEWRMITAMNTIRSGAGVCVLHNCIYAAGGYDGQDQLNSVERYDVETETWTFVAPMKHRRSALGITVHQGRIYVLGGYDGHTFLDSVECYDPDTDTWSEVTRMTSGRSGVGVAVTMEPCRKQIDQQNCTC
cardiac RTF act: cardiac RTF calcium sensitivity activators, primary screen, biochemical, IANBD-TnC fluorescence, EC20 calcium; Troponin I, cardiac muscle (Homo sapiens) + Troponin T, cardiac muscle (Homo sapiens) + …; IANBD-labeled TnC RTF fluorescence at EC20 calcium; 0% EC20 calcium, 100% full calcium; activation, % at 7.2 µM; hit rate 0.24% among 340,000; AID 493008, 2010;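 active = activation above the mean over all tested compounds plus 3 SD, cut at about 30% in these data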;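 note: rise in fluorescence read as greater calcium sensitivity of cardiac thin filaments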
RTF Ca sens inh: cardiac RTF calcium sensitivity inhibitors, primary screen, biochemical, IANBD-TnC fluorescence, EC70 calcium. hit rate 0.12% among 340,000. IANBD-labeled cardiac RTF, Ca2+ fluorescence. inhibition, % at 7.15 µM. Troponin I, cardiac muscle (Homo sapiens) + Troponin T, cardiac muscle (Homo sapiens) + …;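 active = inhibition above the mean inhibition of all tested compounds plus 3 SD, cut at about 17% in these data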;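 note: assay run at fixed EC70 calcium of 1.6 mM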
C-LANA FP: inhibitors of KSHV C-LANA binding to DNA, primary screen, biochemical, fluorescence polarization, FAM-LBS DNA, MBP-C-LANA, single point; AID 504423, 2011; hit rate 0.078% among 340,000; Kaposi's sarcoma herpesvirus LANA C-terminal domain (residues 932-1162) DNA binding; inhibition, % at 9 µM;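 active = highest replicate inhibition at or above 60% at 9 µM, even if other replicates fall short; inactive = all replicates below 60% inhibition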;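 note: 0% = neutral control wells and 100% = 4 µM acridine orange control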
LANA-H2A inh: blockers of LANA interaction with H2A/H2B – biochemical, FP readout, HTS, primary screen | Protein LANA1 (Human herpesvirus 8 type P (isolate GK18)), Q9QR71 | cell-free LANA-H2A/H2B peptide, fluorescence polarization | inhibition, % (no concentration beside the values) | hit rate 0.6% among 320,000 | AID 2629, 2010; in the data active = inhibition mostly above about 10%, no sharp cut-off; inactive = mostly below about 6.7%
Active calls of the source: *.

`COC(=O)c1cc(OC)c(OC)cc1NC(=S)N1CCN(c2ccccn2)CC1` gave Keap1 Nrf2 FP -0.8, cardiac RTF act 2.0, RTF Ca sens inh -6.4, C-LANA FP 1.0 and LANA-H2A inh 2.5.
For Nc1cnccc1C(=O)O the results were Keap1 Nrf2 FP 7.5, cardiac RTF act 38.7*, RTF Ca sens inh -49.4, C-LANA FP 9.8 and LANA-H2A inh 6.5.
`COc1ccccc1C(=O)NNC(=O)c1cccc(Cl)c1` gave Keap1 Nrf2 FP -5.6, cardiac RTF act -1.2, RTF Ca sens inh 0.2, C-LANA FP -1.9 and LANA-H2A inh -2.8.
Screening CCN(CC)S(=O)(=O)c1ccc(N2CCCCC2)c(NC(=O)/C(C#N)=C/c2ccc(OC)cc2)c1 returned Keap1 Nrf2 FP -0.1, cardiac RTF act 1.6, RTF Ca sens inh 0.6, C-LANA FP -1.0 and LANA-H2A inh 0.7.
Screening O=C(c1cccn2c(=O)c3ccccc3nc12)N1CCN(c2ccccn2)CC1 returned Keap1 Nrf2 FP -4.0, cardiac RTF act 3.6, RTF Ca sens inh -3.2, C-LANA FP 1.2 and LANA-H2A inh -3.9.
For CCNC(=S)Nc1ccc2c(c1)oc1ccccc12 the results were Keap1 Nrf2 FP 1.1, cardiac RTF act -5.2, RTF Ca sens inh -5.1, C-LANA FP 0.8 and LANA-H2A inh 1.4.
`CCN(CC(=O)Nc1ccc(OC)cc1)C(=O)Cc1coc2cc(C)c(C)cc12` gave Keap1 Nrf2 FP 0.5, cardiac RTF act -3.8, RTF Ca sens inh 4.0, C-LANA FP -0.9 and LANA-H2A inh 55.6*.
Screening CCc1ccc(N2CC(C(=O)OCC(=O)N(CC)c3c(N)n(Cc4ccccc4)c(=O)[nH]c3=O)CC2=O)cc1 (configuration not stated) returned Keap1 Nrf2 FP 187.5*, cardiac RTF act 13.1 and RTF Ca sens inh -18.0.
Screening O=C(O)CC(NS(=O)(=O)Cc1ccccc1)c1cccc([N+](=O)[O-])c1 (configuration not stated) returned Keap1 Nrf2 FP 1.3, cardiac RTF act 1.3, RTF Ca sens inh -12.2, C-LANA FP 1.1 and LANA-H2A inh 2.5.
Screening CC(C)(C)OC(=O)CNC(=O)c1nc[nH]c1C(=O)N1CCNCC1 returned Keap1 Nrf2 FP -7.3, cardiac RTF act 4.5, RTF Ca sens inh -16.2, C-LANA FP 1.0 and LANA-H2A inh 0.5.
`Cc1ccc(S(=O)(=O)N2CCN(Cc3csc(C)n3)CC2)cc1` gave Keap1 Nrf2 FP -2.3, cardiac RTF act -4.7, RTF Ca sens inh -7.3, C-LANA FP -2.6 and LANA-H2A inh 2.4.
For Clc1ccccc1C1=CC(c2ccco2)n2ncnc2N1 (configuration not stated) the results were Keap1 Nrf2 FP 1.9, cardiac RTF act 18.9, RTF Ca sens inh -25.6, C-LANA FP 13.0 and LANA-H2A inh 3.7.
`CCCCCCCCC1CC(C(=O)Nc2ccccc2)C(=O)O1` (configuration not stated) gave Keap1 Nrf2 FP 1.7, cardiac RTF act -1.9, RTF Ca sens inh -11.1, C-LANA FP 0.1 and LANA-H2A inh -0.2.
`CCOC(=O)c1cc(C(C)(C)C)nc(SC)c1C#N` gave Keap1 Nrf2 FP -3.2, cardiac RTF act 2.6, RTF Ca sens inh 0.7, C-LANA FP 1.4 and LANA-H2A inh 29.7*.
Screening COc1ccc(CN2CNc3nc4ccccc4n3C2)cc1 returned Keap1 Nrf2 FP -1.1, cardiac RTF act 5.0, RTF Ca sens inh -3.4, C-LANA FP 0.9 and LANA-H2A inh 22.1*.
For O=S(=O)(NCCC1=CCCCC1)c1ccccc1Cl the results were Keap1 Nrf2 FP 3.8, cardiac RTF act 0.0, RTF Ca sens inh -2.3, C-LANA FP 1.4 and LANA-H2A inh -13.3.
`C=CCNC(=S)NNC(=O)c1ccc(OCC(C)C)cc1` gave Keap1 Nrf2 FP -2.5, cardiac RTF act 15.6, RTF Ca sens inh -3.5, C-LANA FP -0.4 and LANA-H2A inh 19.2*.
Screening C=CCNc1nc(Nc2ccccc2F)nc(OCC)n1 returned Keap1 Nrf2 FP -2.0, cardiac RTF act -2.1, RTF Ca sens inh -1.6, C-LANA FP -1.1 and LANA-H2A inh 15.7*.
`Cc1cccc(C)c1NC(=O)COC(=O)c1c2c(nc3ccccc13)/C(=C\c1ccc3c(c1)OCO3)CCC2` gave Keap1 Nrf2 FP inconclusive, cardiac RTF act 6.2, RTF Ca sens inh -1.9, C-LANA FP 2.0 and LANA-H2A inh 62.5*.
`Cc1ccc(NC(=O)CN(C)C(=O)Cc2coc3cc(C)c(C)cc23)cc1` gave Keap1 Nrf2 FP -4.3, cardiac RTF act -11.5, RTF Ca sens inh -3.8 and C-LANA FP -0.7.
For O=C(CN1CCN(Cc2ccccc2)CC1)N/N=C\C=C/c1ccco1 the results were Keap1 Nrf2 FP 2.4, cardiac RTF act -2.1, RTF Ca sens inh 14.2, C-LANA FP -0.3 and LANA-H2A inh 12.2*.
For CCN(CC)/C(Sc1ccccc1)=C(\C(Cl)=C(Cl)Cl)[N+](=O)[O-] the results were Keap1 Nrf2 FP -3.7, cardiac RTF act -3.5, RTF Ca sens inh 1.9, C-LANA FP -0.9 and LANA-H2A inh 69.6*.
Screening COc1cccc(Oc2c(C)oc3c(CN4CCCC4)c(O)ccc3c2=O)c1 returned Keap1 Nrf2 FP -3.4, cardiac RTF act 0.9, RTF Ca sens inh -5.7, C-LANA FP 0.9 and LANA-H2A inh -0.7.
COc1ccc2ccccc2c1/C=N/NC(=O)c1sc(N)c(C#N)c1C was read as Keap1 Nrf2 FP -1.0, cardiac RTF act 2.6, RTF Ca sens inh 4.1, C-LANA FP -1.6 and LANA-H2A inh active.
Screening CC1CCCCC1NC(=O)CCN1C(=O)C2C3C=CC(C3)C2C1=O (configuration not stated) returned Keap1 Nrf2 FP 0.5, cardiac RTF act -3.7, RTF Ca sens inh 1.3, C-LANA FP 0.1 and LANA-H2A inh -0.6.
CC(C)NC(=O)/C(C#N)=C/c1ccc(N(C)C)o1 was read as Keap1 Nrf2 FP -86.2, cardiac RTF act 72.9*, RTF Ca sens inh -74.7, C-LANA FP -33.7 and LANA-H2A inh -46.8.
For COc1ccc(Cl)cc1NC(=O)c1cc(-c2ccccc2O)n[nH]1 the results were Keap1 Nrf2 FP -1.5, cardiac RTF act 1.3, RTF Ca sens inh -5.8, C-LANA FP 1.3 and LANA-H2A inh 16.1*.
CCOc1cc2c3c(c1)C(C)CC(C)(C)N3C(=O)C2=O (configuration not stated) was read as Keap1 Nrf2 FP -3.1, cardiac RTF act 2.0, RTF Ca sens inh 2.6, C-LANA FP 0.1 and LANA-H2A inh -16.9.
Screening CCN(C(=O)COC(=O)c1oc2ccc(OC)cc2c1C)C1CCCCC1 returned Keap1 Nrf2 FP -3.1, cardiac RTF act -3.4, RTF Ca sens inh -12.3, C-LANA FP -0.8 and LANA-H2A inh -5.4.
Screening CCN(CC)c1ccc(/C=C/c2cccc[n+]2C)c(OC)c1 returned Keap1 Nrf2 FP -135.4, cardiac RTF act 75.2*, RTF Ca sens inh -95.7, C-LANA FP -46.7 and LANA-H2A inh -105.1.
For CCOC(=O)N1CC(=O)Nc2ccc(Br)cc2C1c1ccccc1 (configuration not stated) the results were Keap1 Nrf2 FP 0.2, cardiac RTF act -4.3, RTF Ca sens inh -14.8, C-LANA FP -0.4 and LANA-H2A inh 105.6*.
